Assay results taken from PubChem BioAssay.
Values joined by “and” are separate entries in the source; they are usually repeats but may differ in a detail not shown here. Equal values may be shown once. Active and inactive are the calls of the source. Cut-off read from the data, not from the text of the source, unless noted: active = parasite load remaining mostly below about 12% (no sharp cut-off); inactive = mostly above about 10%.

How the values were obtained:
[1] = compounds altering viability of human ES cells (AID 493140; call rule not given here;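 note: cells exposed to compounds for four days before counting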); conditions: human embryonic stem cell survival screen; stronger effect = higher value
[2] = P. berghei load reduction in hepatocytes – cell-based, HepG2, luciferase luminescence, HepG2 viability, primary screen (AID 624349);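 note: 100% = mean of DMSO negative control wells on the same plate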; conditions: P. berghei liver stage in HepG2, luciferase luminescence, concentration not given here; parasite load remaining: stronger effect = lower value; viability: measured here: HepG2 viability without parasites
[3] = Wnt pathway potentiators raising nuclear beta-catenin – imaging, WNT3A-conditioned medium, mouse C2C12, NPC library, primary screen (AID 1117326; in the data active = nuclear beta-catenin stimulation mostly above about 4.2%, no sharp cut-off; inactive = mostly below about 10%); conditions: stronger effect = higher value
[4] = stimulators of insulin release from INS-1E, primary screen, cell-based, 5 mM glucose, NPC library (AID 1117329;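 active = compound raises insulin release from rat beta cells at 5 mM glucose, no numeric limit stated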); conditions: rat INS-1E insulin secretion, at 10 µM, stronger effect = higher value
[5] = growth inhibition of GSK3B-pretreated HCT116 cells – cell-based, CellTiter-Glo, 0.2 to 20 µM (AID 1117336;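 active = compounds lowering colon cancer cell viability after pretreatment blocking the GSK3B kinase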); conditions: HCT116 viability after GSK3B inhibitor, at 20 µM, stronger effect = higher value
[6] = inhibition of endothelial tube formation, primary screen, imaging, VEGF stimulated, CD31 staining, tube area, NPC library (AID 1117340;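 active = compound that reduces growth-factor-driven endothelial tube area in a mixed cell culture, no cutoff stated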); conditions: VEGF-stimulated ADSC/ECFC co-culture, at 10 µM, stronger effect = higher value
[7] = GLP1 release stimulators, primary, NCI-H716, NPC library (AID 1117341;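 active = compound raises GLP1 secretion from the human gut endocrine cells, with no numeric limit stated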); conditions: NCI-H716 cells, at 10 µM, stronger effect = higher value
[8] = HCT116 colon cancer cell growth inhibition, primary screen, CellTiter-Glo luminescence, NPC library (AID 1117342;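 active = compounds that lower survival of HCT116 colon cancer cells in the luminescence readout, no numeric limit stated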); conditions: at 20 µM (top of the series)
[9] = reduced SW480 viability measured with CellTiter-Glo, NPC library, primary (AID 1117343;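 active = compounds that lower viability of the colon cancer cells in the luminescence readout, with no numeric limit stated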); conditions: CellTiter-Glo luminescence; at 20 µM (top of the series) unless noted
[10] = NPC library primary testing for decreased DLD-1 cell viability via CellTiter-Glo (AID 1117346;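 active = compounds that lower survival of DLD-1 colon cancer cells in the luminescence readout, no cutoff given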); conditions: DLD-1 viability, CellTiter-Glo luminescence; at 20 µM (top of the series)
[11] = EMT-state selective cytotoxicity in co-culture – imaging, PC-3E GFP, TEM4-18 mCherry, primary screen (AID 1345086;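 active = compounds killing one labelled cell type while sparing the other, by normalised counts and ratio limits, not self-fluorescent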;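 for all read-outs here: cells exposed to compound for 72 h before imaging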;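 for red/green cell ratio (normalised): normalised mesenchymal count divided by normalised epithelial count so high means epithelial killing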); conditions: PC-3E GFP / TEM4-18 mCherry co-culture, imaging cell counts, at 1 µM; for red/green cell ratio (normalised): actives lie on both sides, counts scaled to control wells, 1 = unselective
[12] = MELAS cybrid and Rieske KO viability enhancers – cell-based, MELAS cybrids, Rieske KO mouse fibroblasts, CellTiter-Glo, primary screen (AID 1508586;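 active = mean z-score across replicates of 1.96 or higher in either the MELAS or the Rieske mutant cell line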;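 note: z relative to plate mean and SD of compound and empty wells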); conditions: low glucose
[13] = target: NAD(+) hydrolase SARM1 (Homo sapiens) (UniProt Q6SZW1); experiment: blocking NAD cleavage by SARM1 SAM-TIR – cell lysate, NAD-Glo luminescence (AID 1508614;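 active = compound whose remaining NAD level is above about 45 nM, limit read from the data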;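 note: higher remaining NAD means stronger inhibition of SARM1 NADase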); conditions: SAM-TIR HEK293T lysate NADase, at 1 µM, stronger effect = higher value
NAD(+) hydrolase SARM1 (Homo sapiens), sequence (Q6SZW1 whole entry, looked up): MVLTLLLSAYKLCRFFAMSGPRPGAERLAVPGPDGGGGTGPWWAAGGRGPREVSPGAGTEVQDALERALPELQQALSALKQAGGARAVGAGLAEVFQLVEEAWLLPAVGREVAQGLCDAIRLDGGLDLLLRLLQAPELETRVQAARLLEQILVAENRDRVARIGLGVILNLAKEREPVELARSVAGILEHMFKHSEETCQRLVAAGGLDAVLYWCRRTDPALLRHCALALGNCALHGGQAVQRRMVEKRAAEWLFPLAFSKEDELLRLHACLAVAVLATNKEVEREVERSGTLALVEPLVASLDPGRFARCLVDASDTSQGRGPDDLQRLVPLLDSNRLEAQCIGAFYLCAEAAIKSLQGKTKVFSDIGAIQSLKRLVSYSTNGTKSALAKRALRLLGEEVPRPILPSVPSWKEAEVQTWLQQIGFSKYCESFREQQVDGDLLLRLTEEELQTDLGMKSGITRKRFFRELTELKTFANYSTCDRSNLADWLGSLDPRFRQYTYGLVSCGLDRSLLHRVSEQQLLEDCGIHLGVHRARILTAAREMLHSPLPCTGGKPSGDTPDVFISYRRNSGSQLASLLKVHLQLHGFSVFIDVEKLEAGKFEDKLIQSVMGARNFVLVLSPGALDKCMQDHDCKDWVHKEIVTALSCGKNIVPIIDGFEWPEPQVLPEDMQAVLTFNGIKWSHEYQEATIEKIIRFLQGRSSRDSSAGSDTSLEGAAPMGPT

[14] = viability loss with induced miR-34 in A549 – imaging, A549 dox-inducible miR-34, nuclei and caspase counts, primary screen (AID 1347080;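 active = compounds whose cell count with miR-34 switched on is under 0.7 times the count with it off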); conditions: A549 miR-34 inducible, Hoechst nuclei count, 48 h
[15] = measured here: epithelial PC-3E GFP cell survival
[16] = measured here: mesenchymal TEM4-18 mCherry cell survival
[17] = MELAS cybrid survival, CellTiter-Glo 48 h, stronger effect = higher value
[18] = Rieske KO mouse fibroblast survival, CellTiter-Glo 72 h
[19] = stronger effect = lower value, cell number ratio, induced over uninduced
[20] = measured here: relative caspase fold change +Dox/-Dox
[21] = measured here: total cells with miR-34 induction, stronger effect = lower value
[22] = measured here: total cells without miR-34 induction

NC(N)=NC(N)=NCCc1ccccc1
survival [1]: 15 (inactive)
parasite load remaining [2]: -0.135% (inactive) and 69.8% (inactive) and 0.98% (inactive)
viability [2]: 41.9% and 91.2% and 89.5%
nuclear beta-catenin stimulation ([3]; at 10 µM): 0% (inactive)
nuclear beta-catenin stimulation ([3]; stimulation, at 2 µM): 1.1%
insulin secretion stimulation [4]: -0.2% (inactive)
viability decrease [5]: 27.4% (inactive)
tube area decrease [6]: 27.6% (inactive)
GLP1 secretion stimulation [7]: -0.4% (inactive)
inhibition of viability [8]: 9.6% (inactive)
viability decrease (inhibition) [9]: 70.3% (active)
viability decrease (inhibition) [10]: 9.45% (inactive)
red/green cell ratio (normalised) [11]: 0.86 (inactive)
normalised cell number [11, 15]: 1.06
normalised cell number [11, 16]: 0.91
z-score [12, 17]: -0.896 (inactive) and -0.373 (inactive) and -0.362 (inactive)
z-score [12, 18]: -0.647 and 0.306 and -0.384
remaining NAD [13]: 10 nM (inactive)

C#CCN(C)CCCOc1ccc(Cl)cc1Cl
survival [1]: 8.67 (inactive)
parasite load remaining [2]: 88.7% (inactive) and 89.7% (inactive)
viability [2]: 100% and 71.8%
nuclear beta-catenin stimulation ([3]; at 10 µM): 0.3% (inactive)
nuclear beta-catenin stimulation ([3]; stimulation, at 2 µM): -0.5%
insulin secretion stimulation [4]: -2.3% (inactive)
viability decrease [5]: -91.8% (inactive)
tube area decrease [6]: 22.3% (inactive)
GLP1 secretion stimulation [7]: -0.5% (inactive)
inhibition of viability [8]: 2.63% (inactive)
viability decrease (inhibition) [9]: 48.3% (inactive)
viability decrease (inhibition) [10]: 13.7% (inactive)
red/green cell ratio (normalised) [11]: 1 (inactive)
normalised cell number [11, 15]: 1.14
normalised cell number [11, 16]: 1.14
fold change [14, 19]: 1.02 (inactive) and 0.917 (inactive) and 0.833 (inactive)
fold change [14, 20]: 0.924 and 0.754 and 1.44
cell count [14, 21]: 9600 and 8700 and 8160
cell count [14, 22]: 9370 and 9480 and 9800
z-score [12, 17]: 0.667 (inactive)
z-score [12, 18]: 0.294
remaining NAD [13]: 10 nM (inactive)

COc1ccc2[nH]c(S(=O)Cc3ncc(C)c(OC)c3C)nc2n1 (stereo unspecified)
parasite load remaining [2]: 0.57% (active)
viability [2]: 93%
nuclear beta-catenin stimulation ([3]; at 10 µM): 5.2% (inactive)
nuclear beta-catenin stimulation ([3]; stimulation, at 2 µM): -0.9%
insulin secretion stimulation [4]: 4.2% (inactive)
viability decrease [5]: 16.5% (inactive)
tube area decrease [6]: 14.1% (inactive)
GLP1 secretion stimulation [7]: 4.6% (inactive)
inhibition of viability [8]: 4.9% (inactive)
viability decrease (inhibition) [9]: -1.6% (inactive)
viability decrease (inhibition) [10]: 4.3% (inactive)
red/green cell ratio (normalised) [11]: 1.06 (inactive)
normalised cell number [11, 15]: 1.01
normalised cell number [11, 16]: 1.07
fold change [14, 19]: 0.835 (inactive)
fold change [14, 20]: 1.32
cell count [14, 21]: 8340
cell count [14, 22]: 9990
z-score [12, 17]: 1.95 (inactive) and 1.02
z-score [12, 18]: 0.213 and 2.3
remaining NAD [13]: 77 nM (active)
